This is an account of results in PubChem BioAssay AID686979 (National Center for Advancing Translational Sciences (NCATS), 2013).

“And” between values parts separate entries of the source, which are not always exact repeats. Identical values can stand only once. The campaign covered roughly 420,000 compounds. About 50,000 (12%) were called active. A call without a number means that no potency is given here. Roughly 26% stayed inconclusive and do not appear here. The sample as a whole holds a higher share of actives than the screen did. A number with no mark means an inactive call. The call rests on the fitted dose curve; in most records, active means well fitted inhibition curve with a large enough effect; inconclusive means small, poorly fitted or top-dose-only effect; inactive means flat fitted curve, though single readings scatter.
Potency means the concentration at half of the fitted maximal effect.

The nature of the test: qHTS for Inhibitors of human tyrosyl-DNA phosphodiesterase 1 (TDP1): qHTS in cells in presence of CPT. Further: nearly all actives have a fitted effect of over 55% in size. Conditions: chicken DT40 Tdp1-/-;hTDP1 cells + 20 nM CPT, ATP luminescence, 48 h; series mostly up to 46.2 µM. An excerpt:
Human tyrosyl-DNA phosphodiesterase 1 (TDP1) is a novel repair gene, and we propose to use it as a new target for anticancer drug development. TDP1 is not an essential protein, but under treatment with topoisomerase I poison (camptothecin: CPT), TDP1 works as a critical factor for cell survival. To directly identify novel TDP1 inhibitors active in a cellular environment, we have knocked-out the Tdp1 gene in chicken DT40 cells (Tdp1-/-) and generated a complemented counterpart cells that contains a stable transfection of the human TDP1 gene (Tdp1-/-;hTDP1 cells). For the primary screen, Tdp1-/-;hTDP1 cells will be exposed to small molecules in the presence or absence of CPT, and their growth kinetics will be evaluated after 48 hours by measuring ATP activity. […] The hit compounds will then be evaluated in the presence or absence of CPT using Tdp1-/- cells. […] In tertiary assays, biochemical gel-based assays will be used to assess whether the hit compounds specifically target TDP1. To this end, we have screened this cell line against the MLSMR in two primary screens. In one screen we add CPT and in the other we screen in the absence of CPT; this AID represents the screen where CPT was present. NIH Chemical Genomics Center [NCGC] NIH Molecular Libraries Probe Centers Network [MLPCN] MLPCN Grant: MH095538 Assay Submitter (PI): Yves Pommier, NCI
DT40-hTDP1 cells with 20 nM Camptothecin (add 20 microL of 1 mM CPT stock in 1 L of cell culture medium) were dispensed at 400 cells/5microL/well in tissue culture treated 1536-well white wall/solid bottom assay plates (Greiner Bio-One North America, NC, U.S.A.) using a Multidrop Combi 8 channel dispenser (Thermo Fisher, Waltham, MA, USA). 23 nL compounds and controls were transferred using the pin tool (Kalypsys, San Diego, CA, USA) to the assay plates. The assay plates were then incubated at 37 masculineC for a minimum 48 hr. Three microL of Cell Titer Glo solution was added to the plates and incubated at RT in dark for 30 min. Luminescence was read using ViewLux (Perkin Elmer) with 1 sec exposure slow speed, high gain and 2x binning.
In general terms: In qHTS, concentration-response curves come from the screen itself.
With `O=C(CN1CCCCCC1)Nc1ccc(Br)cc1[N+](=O)[O-]`, the Potency result is “inactive”. Next, `CCCCNC(=O)CCn1c(=O)c2ccccc2n(Cc2cc(C)ccc2C)c1=O`: “inactive”; `COc1ccc(C2C3=C(CCCC3=O)N(CC(=O)O)C3=C2C(=O)CCC3)cc1`: “inactive”.

For the compound `COc1ccc(C(=O)NNC(=S)NC(=O)c2ccccc2[N+](=O)[O-])cc1`, the Potency was 18.4 µM (active). In the case of `O=c1oc2cc(O)ccc2cc1-c1ccc(F)cc1`, the Potency is 20.6 µM (active). Next, `Cc1ccc(NC(=O)C(CC(=O)O)C2CCCO2)c(C)c1` (stereo not given): “inactive”; `C/C=C/C1=C(C(=O)O)N2C(=O)[C@@H](NC(=O)[C@H](N)c3ccc(O)cc3)[C@H]2SC1`: “inactive”. For `COc1ccc(C(F)(F)F)cc1N/C=C\c1nnnn1-c1ccc(C)cc1` the value was “inactive”. Next, `COC(=O)c1cc(NC(=O)c2cccnc2)ccc1N1CCOCC1`: “inactive”. As to `CCOCCCn1c(SCC(=O)Nc2cc(OC)ccc2OC)nc2ccccc2c1=O`, the Potency is 13 µM (active). For `Cc1ccc(NC(=O)N2CCC(O)(c3cccnc3)CC2)cc1` the value was “inactive”; for `C/C(=N\NC(=O)CNc1cccc2ccccc12)c1ccc(Br)s1`, 11.6 µM (active); for `CCOc1ccc(NC(=O)CC2C(=O)N(c3cccc(OC)c3)C(=O)N2C2CCCCC2)cc1` (stereo not given), “inactive”. As to `C[C@H](C(=O)CC(=O)OC(C)(C)C)[C@H](O)c1ccc(C(F)(F)F)cc1`, the Potency entry is “inactive”.

For `O=C1CC[C@H](O)CCN1[C@H](CSc1ccc(Br)cc1)Cc1ccccc1`, the Potency is 11.2 µM (active) and 14.6 µM (active). On to `CC(=O)Nc1cncc(-c2ccccc2CO)n1`, for which the Potency result is “inactive”. Next, `CC(OC(=O)c1cc2ccccc2o1)C(=O)Nc1ccc(N2CCOCC2)cc1` (stereo not given): “inactive”. Next, `CN(CC(O)COc1ccc(S(=O)(=O)N2CCOCC2)cc1Cl)C1CCCCC1` (stereo not given): “inactive”; `CCC(=O)/C(=C(/O)c1ccccc1)c1nc2ccccc2[nH]1`: “inactive”; `CCOc1ccc(CCNC(=O)Nc2ccccc2)cc1OCC`: “inactive”. Take `Cc1ccc(O)c(NC(=O)CCS(=O)(=O)c2nc(-c3ccc4c(c3)OCO4)cc(C(F)(F)F)n2)c1`: the Potency was 8.2 µM (active). For `COc1ccc(NS(=O)(=O)c2cc(NC(=O)c3ccc(S(=O)(=O)N(C)C)cc3)ccc2N2CCOCC2)cc1` the value was “inactive”; for `Cc1nnc(NC(=O)CCCOc2ccccc2)s1`, “inactive”; for `C/C(=N\NC(=O)C1(C)CC1(Br)Br)c1ccc(C)cc1C` (stereo not given), “inactive”. Next, `O=C(CCc1ccccc1)Nc1ccnn1C1CCN(Cc2ccc(OCCO)cc2)CC1`: “inactive”; `Cc1cccc(NS(=O)(=O)c2ccc([N+](=O)[O-])cc2)n1`: “inactive”; `CCOC(=O)C1(Cc2cccc(OC)c2)CCCN(C(=O)CCSC)C1` (stereo not given): “inactive”. Next, `CCNCc1cc2cc(C)ccc2[nH]c1=O`: 18.4 µM (active); `CCOC(=O)c1ccc2c(c1)nc(C)n2CC`: “inactive”. As for `O=C(CN1C(=O)CC(c2ccccc2)S(=O)(=O)c2ccccc21)NC1CCCC1` (stereo not given), the Potency result was “inactive”. For `COc1ccc(OC)c(C(O)c2nc3ccccc3n2C)c1` (stereo not given) the value was “inactive”; for `O=S1(=O)CC(N2CCN(CCO)CC2)CN1Cc1cn(Cc2cccc(Cl)c2)nn1` (stereo not given), “inactive”. For the compound `CCOc1ccc(C(=O)c2cn(Cc3ccccc3OC)c3ccc(F)cc3c2=O)cc1`, the Potency was 16.4 µM (active). Next, `O=C1CC2(CCCC2)C(=O)N1CN1CCN(S(=O)(=O)c2ccc(F)cc2F)CC1`: “inactive”; `COc1ccc(-c2c(C(C)=O)c(C)nc3sc4c(=O)n(-c5ccc(C)cc5)nnc4c23)cc1`: “inactive”. Next, `COc1ncnc2c1ncn2CCCNCCN1CCOCC1`: “inactive”; `CCN(CC)C(=O)[C@H]1C[C@H](CC(=O)NCC23CC4CC(CC(C4)C2)C3)C(=O)N2CCc3c([nH]c4cc(CCC(=O)N(C)C)ccc34)[C@]12C`: 20.6 µM (active). For `CC1CCN(S(=O)(=O)c2ccc3[nH]c(=O)ccc3c2)CC1` the value was “inactive”; for `O=C(COc1ccc(S(=O)(=O)N2CCCC2)cc1[N+](=O)[O-])N1CCCCC1`, “inactive”; for `CCOc1ccc(S(=O)(=O)N(CC(=O)NCCSCc2ccc(C)cc2)c2ccccc2)cc1`, “inactive”.

On to `Cc1cccc(NC(=O)c2ccc(S(=O)(=O)N(C)CC3CCCO3)cc2)c1C` (stereo not given), for which the Potency result was “inactive”. For `O=C1CCC(C(=O)N2CCC(O)(c3ccccc3)CC2)CN1CCc1ccccc1` (stereo not given) the value was “inactive”. Regarding `Cn1c(N)c(C(=O)COC(=O)c2ccc3ccccc3c2)c(=O)n(C)c1=O`, the Potency result was “inactive”. Next, `COc1ccc(-c2nnc(SCC(=O)NC3CCCCC3)o2)cc1OC`: 20.6 µM (active); `COc1ccccc1C(=O)NCCC(=O)NC1=NCCS1`: “inactive”.
